# The list shows a part of the results. Results filed as inconclusive are left out. Activity calls are given as the source filed them.
# Assays:
# [1] = inhibitors of TNFa-induced NFkB p65 translocation, primary screen, imaging, HUVEC, MLSMR starter and 10KST1 sets (AID 438;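 active = inhibition above 20% together with a positive visual image hit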;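 note: compound added about 3h40 before a 20 min TNFalpha stimulation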;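 for inhibition: signal is the nuclear over cytoplasmic p65 intensity ratio per well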); settings: HUVEC TNFa-induced p65 nuclear translocation; cell count: measured here: nuclei count (cytotoxicity indicator), at 2.08 µM; inhibition: at 2 µM, stronger effect = higher value, 0% TNFa-plus-vehicle, 100% no-TNFa wells
# [2] = inhibitors of mutant huntingtin aggregation, primary screen, imaging, exon1htt(103Q)mCFP cells, high-content imaging (AID 483;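 active = visual image review flags a hit and inhibition of aggregation exceeds 20%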;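 note: compound exposure lasted 3 days before fixation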;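 for nuclei count: percent of the per-plate median nuclei count of sample wells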); settings: exon1htt(103Q)mCFP cell line, aggregate imaging, at 2 µM; inhibition of aggregation: stronger effect = higher value; nuclei count: measured here: cell count, toxicity
# [3] = inhibitors of E-selectin induction by TNFa, primary screen, imaging, HUVEC, immunofluorescence, MLSMR starter and 10KST1 sets (AID 487;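 active = visually confirmed hit in the image check and inhibition above 20%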;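 for inhibition: signal is fraction of cell area covered by stained E-selectin grains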;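 for nuclei count: 100% = median nuclei count of all wells on the same plate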); settings: HUVEC TNFalpha-induced E-selectin immunofluorescence imaging, at 2 µM; inhibition: stronger effect = higher value; nuclei count: measured here: cell number, toxicity
# [4] = DUSP6 inhibitors restoring Erk phosphorylation by chemical complementation, primary imaging in DUSP6-transfected HeLa (AID 609;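 active = compounds giving at least 50% inhibition in the cell-based MKP-3 phosphatase rescue imaging test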;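 for inhibition: phospho-Erk level distribution per well compared with pooled transfected vehicle control wells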); settings: HeLa MKP-3 transfected, phospho-Erk imaging KS statistic, at 10 µM, cells stimulated with TPA for 15 min
# [5] = target: Dual specificity protein phosphatase 6 (Homo sapiens) (UniProt Q16828); assay: as above; settings: HeLa MKP-3 transfected, phospho-Erk imaging KS statistic; at 10 µM; stronger effect = higher value; cells stimulated with TPA for 15 min
# [6] = target: Voltage-gated potassium channel subunit beta-2 (Rattus norvegicus) (UniProt P62483); assay: KvBeta enzyme negative modulators, primary screen, biochemical, NADPH fluorescence (AID 622;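 active = fluorescence slope higher than the sample average by over 3 SD, cut at about -0.22 in these data, passing the limit was not always enough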;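 note: slope of raw intensity against log time taken from 70 to 1610 s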); settings: recombinant KvBeta, 4-cyanobenzaldehyde reduction, at 10 µM, stronger effect = higher value
# [7] = target: Voltage-gated potassium channel subunit beta-2 (Rattus norvegicus) (UniProt P62483); assay: KvBeta positive modulators, primary screen, biochemical, NADPH fluorescence (AID 623;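 active = NADPH fluorescence slope more negative than the mean of all samples by about 3 SD, 99.7% confidence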;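 note: fluorescence intensity change per second fitted from 20 to 320 s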); settings: Recombinant KvBeta, NADPH fluorescence decrease slope, 10 min; at 10 µM; stronger effect = lower value
# [8] = target: Alpha-2C adrenergic receptor (Homo sapiens) (UniProt P18825); assay: modulators of alpha2C/GIRK thallium flux, primary screen, cell-based, HEK293 alpha2C/GIRK1/2 (AID 624;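 active = fluorescence slope after compound addition differing from the mean of all screened samples at 99.7% confidence, in either direction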;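 note: slope of fluorescence ratio to pre-addition baseline per second over 15 to 24 s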); settings: thallium flux BTC fluorescence, at 10 µM, actives lie on both sides
# [9] = inhibitors of Chlamydomonas gravitaxis, primary screen, whole organism, Chlamydomonas reinhardtii, WT vs cilia-less mutant, absorbance, 96-well (AID 463189;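 active = inhibition at or above 50% relative to wild type and mutant plate controls; inactive = inhibition below 50%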;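 note: 0% = wild type cc124 cells in DMSO and 100% = ciliumless bld1 mutant cells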); settings: OD600 absorbance, 2 days, at 10 µM, stronger effect = higher value
# [10] = inhibitors of Sendai virus-induced IRF3 signaling, primary screen, TLR/RLR signaling modifier project, cell-based, Sendai virus stimulus, luciferase, 10K MLSCN set (AID 602276;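 active = inhibition at or above 50% at 10 µM; inactive = inhibition below 50%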;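 note: firefly luciferase from ISG56 promoter only with Renilla not read in this screen; 0% = Sendai virus plus DMSO and 100% = medium plus DMSO without virus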); settings: HEK293 RL24 IRF3 luciferase reporter, at 10 µM, stronger effect = higher value
# [11] = inhibitors of poly I:C-induced TLR3 signaling, primary screen, cell-based, poly I:C stimulus, luciferase, 10K MLSCN set (AID 602277;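 active = inhibition of the reporter signal at or above 50%; inactive = inhibition below 50%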); settings: HEK293-TLR3 RL24 IRF3 luciferase reporter, at 10 µM, stronger effect = higher value
# [12] = PubChem AID 1714; settings: HEK293-KCC2 + bumetanide/ouabain, thallium flux FluoZin2; at 10 µM; stronger effect = higher value;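 note: raw slope of fluorescence over initial fluorescence between 10 and 20 s after thallium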
# [13] = target: Solute carrier family 12 member 5 (Homo sapiens) (UniProt Q9H2X9); assay: KCC2 modulators without ouabain present, confirmation, cell-based, HEK293 KCC2, thallium flux, FluoZin2, secondary assay 2 (AID 1715); settings: HEK293-KCC2, thallium flux FluoZin2 fluorescence; at 10 µM; actives lie on both sides; F/F0 rise rate, 10–20 s post-thallium;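 note: raw slope with 0.1% DMSO as baseline and bumetanide as block control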
# [14] = thallium flux modulation in parental HEK cells, confirmation, counter-screen for KCC2 modulator project, cell-based, counterscreen 1 (AID 1716;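 active = thallium flux rate significantly above the same plate's solvent-only control wells, beyond their mean plus 3 SD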); settings: HEK293 parental cells, thallium flux FluoZin2, ouabain; at 10 µM; baseline-ratio fluorescence slope, 10–20 s after thallium
# [15] = target: Solute carrier family 12 member 5 (Homo sapiens) (UniProt Q9H2X9); assay: KCC2 inhibitors and activators, ouabain retest, confirmation, HEK-KCC2 cells (AID 1717;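 active = thallium flux slope beyond 3 SD from same-plate DMSO control mean in most replicates, usually higher, sometimes lower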;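 note: slope of initial-normalized fluorescence between seconds 10 and 20 after thallium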); settings: HEK293-KCC2, thallium flux FluoZin2 fluorescence, at 10 µM, bidirectional: low = inhibitor, high = activator
# [16] = native HEK Tl+ uptake effects, second counter-screen – HEK cells, counterscreen 2, counter-screen for KCC2 modulator project, confirmation (AID 1718;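 active = thallium flux slope above the same plate's solvent-control mean plus 3 SD in both duplicate wells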;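 note: run without ouabain in cells lacking the KCC2 cotransporter; slope of fluorescence scaled to its starting value between 10 and 20 s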); settings: HEK293 parental, thallium flux FluoZin-2 fluorescence slope; at 10 µM
# [17] = target: Muscarinic acetylcholine receptor M4 (Homo sapiens) (UniProt P08173); assay: compounds altering M4/GIRK thallium flux, either direction, primary screen, M4 allosteric agonist project, cell-based, HEK293 M4/GIRK, BTC-AM (AID 625;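 active = fluorescence slope after compound addition differing from the mean of all tested samples at 99.7% confidence, mostly higher but some lower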;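 note: thallium influx through GIRK channels coupled to M4 in HEK293 cells with BTC-AM dye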); settings: at 10 µM, actives lie on both sides
# [18] = inhibitors of larval lipid processing in zebrafish, primary screen, whole organism, PED6 fluorescence, gall bladder and intestine (AID 686;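 active = a full or partial loss of lipid-probe fluorescence in the fish gall bladder, intestine or both, judged by eye; inactive = no fluorescence loss, or compound toxic to the fish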;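 note: larvae 5 to 7 days old with five fish per well; signal comes from phospholipase A2 cleavage of quenched PED6 carried via bile; overnight exposure to compound and PED6 before scoring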); settings: Zebrafish larvae PED6 lipid processing, fluorescence scoring; screened at 20 µM (by protocol)
# [19] = target: Solute carrier family 12 member 5 (Homo sapiens) (UniProt Q9H2X9); assay: KCC2 modulators in sodium-free buffer, confirmation, cell-based, HEK293 KCC2, thallium flux, secondary assay (AID 1713;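 active = thallium flux slope above the same plate's solvent-only control mean plus 3 SD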); settings: FluoZin2 fluorescence, at 10 µM, stronger effect = higher value
# [20] = measured here: cell density z-score
# [21] = measured here: nuclear c-Myc green intensity z-score
# [22] = measured here: nuclear pErk red intensity z-score, stronger effect = higher value
# Chain of Voltage-gated potassium channel subunit beta-2 (Rattus norvegicus) (P62483 whole entry, looked up): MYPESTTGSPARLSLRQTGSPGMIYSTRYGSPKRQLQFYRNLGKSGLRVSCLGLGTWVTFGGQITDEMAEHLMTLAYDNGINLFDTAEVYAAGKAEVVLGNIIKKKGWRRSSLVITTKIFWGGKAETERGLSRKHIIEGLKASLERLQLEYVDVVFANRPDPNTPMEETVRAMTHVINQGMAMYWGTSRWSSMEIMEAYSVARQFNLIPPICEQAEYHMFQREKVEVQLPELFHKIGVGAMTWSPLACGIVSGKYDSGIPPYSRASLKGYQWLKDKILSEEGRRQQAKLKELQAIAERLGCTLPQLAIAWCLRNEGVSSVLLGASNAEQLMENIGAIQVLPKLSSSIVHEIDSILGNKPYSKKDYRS
# Chain of Solute carrier family 12 member 5 (Homo sapiens) (Q9H2X9 whole entry, looked up): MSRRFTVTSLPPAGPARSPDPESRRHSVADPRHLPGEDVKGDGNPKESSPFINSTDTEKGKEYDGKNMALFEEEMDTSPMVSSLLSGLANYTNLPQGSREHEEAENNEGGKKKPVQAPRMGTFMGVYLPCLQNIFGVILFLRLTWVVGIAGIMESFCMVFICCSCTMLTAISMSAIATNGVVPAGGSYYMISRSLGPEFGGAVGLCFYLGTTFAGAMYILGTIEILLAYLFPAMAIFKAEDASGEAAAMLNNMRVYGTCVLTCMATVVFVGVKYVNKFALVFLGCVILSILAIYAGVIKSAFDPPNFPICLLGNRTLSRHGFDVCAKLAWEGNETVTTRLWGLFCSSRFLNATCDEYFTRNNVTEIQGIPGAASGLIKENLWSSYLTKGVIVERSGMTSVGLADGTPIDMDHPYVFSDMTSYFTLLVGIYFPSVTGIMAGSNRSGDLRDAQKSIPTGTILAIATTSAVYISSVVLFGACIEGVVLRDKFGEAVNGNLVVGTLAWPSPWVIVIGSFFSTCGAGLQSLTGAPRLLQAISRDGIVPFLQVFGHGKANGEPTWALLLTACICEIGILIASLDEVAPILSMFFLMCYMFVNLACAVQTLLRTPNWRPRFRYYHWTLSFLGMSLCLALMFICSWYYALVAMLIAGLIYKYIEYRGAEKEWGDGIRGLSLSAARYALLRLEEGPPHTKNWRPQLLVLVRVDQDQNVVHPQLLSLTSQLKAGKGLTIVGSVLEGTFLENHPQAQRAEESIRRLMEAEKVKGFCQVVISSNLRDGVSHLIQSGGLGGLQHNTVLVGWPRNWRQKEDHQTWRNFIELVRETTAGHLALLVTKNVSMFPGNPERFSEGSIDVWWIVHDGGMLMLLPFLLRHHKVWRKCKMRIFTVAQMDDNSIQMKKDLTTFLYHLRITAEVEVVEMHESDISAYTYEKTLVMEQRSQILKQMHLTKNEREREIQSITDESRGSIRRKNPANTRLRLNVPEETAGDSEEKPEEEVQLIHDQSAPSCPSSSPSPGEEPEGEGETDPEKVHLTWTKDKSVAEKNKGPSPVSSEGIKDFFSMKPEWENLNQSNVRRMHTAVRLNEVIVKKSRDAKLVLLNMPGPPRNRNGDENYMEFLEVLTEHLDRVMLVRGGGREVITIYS
# Chain of Dual specificity protein phosphatase 6 (Homo sapiens) (Q16828 whole entry, looked up): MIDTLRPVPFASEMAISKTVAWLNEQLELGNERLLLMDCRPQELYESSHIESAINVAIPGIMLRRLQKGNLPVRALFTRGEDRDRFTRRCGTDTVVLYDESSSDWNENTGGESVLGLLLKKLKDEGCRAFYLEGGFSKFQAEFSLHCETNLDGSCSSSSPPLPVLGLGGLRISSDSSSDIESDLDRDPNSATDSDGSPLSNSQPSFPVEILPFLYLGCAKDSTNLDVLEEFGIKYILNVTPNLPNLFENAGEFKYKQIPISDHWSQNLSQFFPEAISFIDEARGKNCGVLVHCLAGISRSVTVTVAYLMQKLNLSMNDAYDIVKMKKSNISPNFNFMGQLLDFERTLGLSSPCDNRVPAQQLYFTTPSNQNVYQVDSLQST
# Chain of Muscarinic acetylcholine receptor M4 (Homo sapiens) (P08173 whole entry, looked up): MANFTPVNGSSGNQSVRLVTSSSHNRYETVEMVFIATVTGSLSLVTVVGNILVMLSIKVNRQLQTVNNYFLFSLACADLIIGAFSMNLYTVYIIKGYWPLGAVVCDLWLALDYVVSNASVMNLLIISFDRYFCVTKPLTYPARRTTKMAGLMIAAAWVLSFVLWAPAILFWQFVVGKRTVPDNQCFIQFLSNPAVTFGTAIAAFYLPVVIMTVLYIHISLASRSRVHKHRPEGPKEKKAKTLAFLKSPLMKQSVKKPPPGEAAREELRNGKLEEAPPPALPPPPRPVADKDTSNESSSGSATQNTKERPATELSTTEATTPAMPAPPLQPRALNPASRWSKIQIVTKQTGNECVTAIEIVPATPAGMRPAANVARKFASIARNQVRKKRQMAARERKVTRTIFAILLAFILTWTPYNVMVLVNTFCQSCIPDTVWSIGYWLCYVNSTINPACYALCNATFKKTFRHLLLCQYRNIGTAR
# Chain of Alpha-2C adrenergic receptor (Homo sapiens) (P18825 whole entry, looked up): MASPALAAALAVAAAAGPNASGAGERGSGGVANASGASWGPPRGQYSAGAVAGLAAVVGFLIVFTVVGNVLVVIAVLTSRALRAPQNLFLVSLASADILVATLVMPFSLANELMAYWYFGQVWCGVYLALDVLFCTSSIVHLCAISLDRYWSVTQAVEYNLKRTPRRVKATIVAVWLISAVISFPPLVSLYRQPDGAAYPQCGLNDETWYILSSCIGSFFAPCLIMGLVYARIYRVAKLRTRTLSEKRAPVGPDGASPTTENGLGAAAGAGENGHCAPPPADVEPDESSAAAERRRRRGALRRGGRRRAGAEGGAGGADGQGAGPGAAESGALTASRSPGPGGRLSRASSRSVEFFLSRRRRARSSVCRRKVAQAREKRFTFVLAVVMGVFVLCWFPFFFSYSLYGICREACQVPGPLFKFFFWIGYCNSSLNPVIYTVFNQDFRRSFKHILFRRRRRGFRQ
smiles,measurement,setting,value
CCCCC(=O)O[C@H]1CC[C@H]2[C@@H]3CCc4cc(O)ccc4[C@H]3CC[C@]12C,cell count,[1],524
same,inhibition,[1],-3.1% (inactive)
same,inhibition of aggregation,[2],7% (inactive)
same,nuclei count,[2],88.9%
same,inhibition,[3],-104% (inactive)
same,nuclei count,[3],131%
same,z-score,[4]; [20],-0.577
same,z-score,[4]; [21],-1.69
same,z-score,[4]; [22],-0.657
same,inhibition,[5],-0.828% (inactive)
same,fluorescence slope,[6],-0.453 (inactive)
same,NADPH fluorescence slope,[7],-3e-05 (inactive)
same,slope,[8],0.00721 (inactive)
same,inhibition,[9],22.7% (inactive)
same,inhibition,[10],16.8% (inactive)
same,inhibition,[11],40.4% (inactive)
O=C(CSc1cccc2cccnc12)N/N=C/c1cccnc1,normalized thallium flux,[12],0.0504 (active)
same,normalized thallium flux,[13],0.0285 (inactive)
same,thallium flux rate (normalised fluorescence),[14],0.0251 (active)
same,"raw Tl+ flux slope (below DMSO = inhibition, above = activation)",[15],0.0449 (active)
same,thallium flux slope,[16],0.0116 (active)
O=C(Nc1ccccc1F)C1C2C=CC3(O2)C1C(=O)N(c1cccnc1)C3C(=O)NC1CCCCC1 (stereo not drawn),normalized thallium flux,[12],0.00547 (active)
same,normalized thallium flux,[13],0.0222 (active)
same,"raw Tl+ flux slope (below DMSO = inhibition, above = activation)",[15],0.0131 (active)
same,thallium flux slope,[16],0.0108 (inactive)
Cc1cccc(N(CC(O)CN(C)C)S(=O)(=O)c2ccccc2)c1 (stereo not drawn),cell count,[1],660
same,inhibition,[1],-8.8% (inactive)
same,inhibition,[3],-9.3% (inactive)
same,nuclei count,[3],177%
same,z-score,[4]; [20],0.811
same,z-score,[4]; [21],0.15
same,z-score,[4]; [22],0.694
same,inhibition,[5],1.42% (inactive)
same,fluorescence slope,[6],-0.413 (inactive)
same,NADPH fluorescence slope,[7],-6e-05 (inactive)
same,fluorescence slope,[17],0.00446 (inactive)
same,outcome,[18],inactive
same,normalised thallium flux (F/F0 slope),[19],0.00903 (inactive)
same,normalized thallium flux,[13],0.0335 (inactive)
same,thallium flux rate (normalised fluorescence),[14],0.00768 (inactive)
same,"raw Tl+ flux slope (below DMSO = inhibition, above = activation)",[15],0.0203 (inactive)
same,thallium flux slope,[16],0.0103 (inactive)
same,inhibition,[9],30.7% (inactive)
